About 8,800 targets were measured; listed, in parts, are those with a hit and a random draw of the rest. About 0.5% of all pairs of compound and target were hits.
Key:
Experiment in all cases: log2 fold change, soluble protein after heating vs DMSO (PISA); higher = thermal stabilisation; K562 lysate, 10 uM; active = over 0.2 and 3.5 SD of the protein, either way, in both replicates (recomputed)
alvocidib = compound: CN1CC[C@H](c2c(O)cc(O)c3c(=O)cc(-c4ccccc4Cl)oc23)[C@H](O)C1 [alvocidib]
Method in brief: (§1)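 Thermal stability, expressed as log-two fold change relative to solvent controls, is given from duplicates. Crude K562 extract in PBS pH 7.4 with 1 mM MgCl2, at 1 mg/mL protein, was treated with 10 μM compound for 30 min and heated in aliquots for 3 min across 48°C-58°C. After pooling, adjustment to 0.5% NP-40 at 4°C and centrifugation at 21,000xg for 90 min, supernatant protein was measured by TMTpro 16plex LC-MS/MS with channel sums equalised.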

Tubastatin A = compound: CN1CCc2c(c3ccccc3n2Cc2ccc(C(=O)NO)cc2)C1 [Tubastatin A]
Method in brief: as §1

[1] = compound: CNC(=O)C1=CC=CC=C1NC2=NC(=NC=C2Cl)NC3=C(C=C(C=C3)N4CCOCC4)OC
Method in brief: as §1

defactinib = compound: CNC(=O)c1ccc(Nc2ncc(C(F)(F)F)c(NCc3nccnc3N(C)S(C)(=O)=O)n2)cc1 [defactinib]
Method in brief: as §1

[2] = compound: CNc1nc(-c2ccc3c(N)n[nH]c3c2)cc(N2C[C@@H](C(=O)NC3CCCCC3)CC[C@H]2C)n1
Method in brief: as §1

encorafenib = compound: COC(=O)N[C@@H](C)CNc1nccc(-c2cn(C(C)C)nc2-c2cc(Cl)cc(NS(C)(=O)=O)c2F)n1 [encorafenib]
Method in brief: as §1

[3] = compound: COC(=O)[C@H](CCSC)NC(=O)C1=C(C=C(C=C1)NC[C@H](CS)N)C2=CC=CC=C2
Method in brief: as §1

alisertib = compound: COc1cc(Nc2ncc3c(n2)-c2ccc(Cl)cc2C(c2c(F)cccc2OC)=NC3)ccc1C(=O)O [alisertib]
Method in brief: as §1

[4] = compound: COc1cc2nc(-c3cc(F)ccc3O)nc(N[C@@H]3CNC[C@H]3C(C)(C)O)c2cc1OC
Method in brief: as §1

gefitinib = compound: COc1cc2ncnc(Nc3ccc(F)c(Cl)c3)c2cc1OCCCN1CCOCC1 [gefitinib]
Method in brief: as §1

lapatinib = compound: CS(=O)(=O)CCNCc1ccc(-c2ccc3ncnc(Nc4ccc(OCc5cccc(F)c5)c(Cl)c4)c3c2)o1 [lapatinib]
Method in brief: as §1

pictilisib = compound: CS(=O)(=O)N1CCN(Cc2cc3nc(-c4cccc5[nH]ncc45)nc(N4CCOCC4)c3s2)CC1 [pictilisib]
Method in brief: as §1

crizotinib = compound: C[C@@H](Oc1cc(-c2cnn(C3CCNCC3)c2)cnc1N)c1c(Cl)ccc(F)c1Cl [crizotinib]
Method in brief: as §1

[5] = compound: C[C@H](C1=CC=C(C=C1)C(=O)NC2=C3C=CNC3=NC=C2)N
Method in brief: as §1

duvelisib = compound: C[C@H](Nc1ncnc2nc[nH]c12)c1cc2cccc(Cl)c2c(=O)n1-c1ccccc1 [duvelisib]
Method in brief: as §1

gandotinib = compound: Cc1cc(Nc2cc(CN3CCOCC3)c3nc(C)c(Cc4ccc(Cl)cc4F)n3n2)n[nH]1 [gandotinib]
Method in brief: as §1

tozasertib = compound: Cc1cc(Nc2cc(N3CCN(C)CC3)nc(Sc3ccc(NC(=O)C4CC4)cc3)n2)n[nH]1 [tozasertib]
Method in brief: as §1

doramapimod = compound: Cc1ccc(-n2nc(C(C)(C)C)cc2NC(=O)Nc2ccc(OCCN3CCOCC3)c3ccccc23)cc1 [doramapimod]
Method in brief: as §1

bafetinib = compound: Cc1ccc(NC(=O)c2ccc(CN3CC[C@H](N(C)C)C3)c(C(F)(F)F)c2)cc1Nc1nccc(-c2cncnc2)n1 [bafetinib]
Method in brief: as §1

[6] = compound: Cc1cccc(CC(=O)N2CCc3c2ccc(-c2cn(C)c4ncnc(N)c24)c3F)n1
Method in brief: as §1

Measured: log2 fold change

SMC2 (UniProt O95347)
Sequence of UniProt O95347 (O95347 whole entry, looked up): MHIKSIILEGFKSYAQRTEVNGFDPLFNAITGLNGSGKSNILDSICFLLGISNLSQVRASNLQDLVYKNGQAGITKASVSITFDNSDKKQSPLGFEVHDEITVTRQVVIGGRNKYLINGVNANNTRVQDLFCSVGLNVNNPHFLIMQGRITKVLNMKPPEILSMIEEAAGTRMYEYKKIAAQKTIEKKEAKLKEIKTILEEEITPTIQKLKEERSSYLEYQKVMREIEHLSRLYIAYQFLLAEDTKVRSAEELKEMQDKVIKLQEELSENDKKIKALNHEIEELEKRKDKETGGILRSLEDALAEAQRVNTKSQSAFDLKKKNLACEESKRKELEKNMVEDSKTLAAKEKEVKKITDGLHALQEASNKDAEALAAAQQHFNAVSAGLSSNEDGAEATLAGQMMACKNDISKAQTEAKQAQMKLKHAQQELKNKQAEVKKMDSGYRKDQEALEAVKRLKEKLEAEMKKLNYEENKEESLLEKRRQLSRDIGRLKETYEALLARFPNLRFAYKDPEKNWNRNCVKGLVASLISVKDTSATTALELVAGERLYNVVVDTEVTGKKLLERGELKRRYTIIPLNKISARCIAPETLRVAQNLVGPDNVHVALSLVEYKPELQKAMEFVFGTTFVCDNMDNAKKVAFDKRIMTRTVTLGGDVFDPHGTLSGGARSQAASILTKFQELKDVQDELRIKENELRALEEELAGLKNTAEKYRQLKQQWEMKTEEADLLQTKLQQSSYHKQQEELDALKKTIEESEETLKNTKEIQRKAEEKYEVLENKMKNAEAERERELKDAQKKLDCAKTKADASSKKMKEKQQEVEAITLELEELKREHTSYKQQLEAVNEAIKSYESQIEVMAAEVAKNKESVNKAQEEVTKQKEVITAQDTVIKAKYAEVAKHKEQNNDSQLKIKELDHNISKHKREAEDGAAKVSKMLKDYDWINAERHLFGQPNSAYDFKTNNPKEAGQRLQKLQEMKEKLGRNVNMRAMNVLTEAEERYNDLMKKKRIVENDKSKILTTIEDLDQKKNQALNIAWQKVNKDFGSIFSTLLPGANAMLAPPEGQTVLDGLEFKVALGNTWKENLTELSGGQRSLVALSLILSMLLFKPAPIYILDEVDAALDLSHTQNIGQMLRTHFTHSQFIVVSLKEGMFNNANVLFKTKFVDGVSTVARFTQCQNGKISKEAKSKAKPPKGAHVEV
inactive: alvocidib 0.039 | Tubastatin A -0.087 | [1] -0.004 | defactinib -0.003 | [2] -0.022 | encorafenib -0.005 | [3] 0.047 | alisertib 0.005 | [4] 0.003 | gefitinib -0.003 | lapatinib -0.019 | pictilisib 0.013 | crizotinib -0.028 | [5] 0.121 | duvelisib -0.009 | gandotinib -0.177 | tozasertib 0.014 | doramapimod 0.037 | bafetinib -0.02 | [6] -0.059

SHKBP1 (UniProt Q8TBC3)
active: [3] 0.274
inactive: alvocidib -0.038 | Tubastatin A -0.018 | [1] -0.002 | defactinib 0.115 | [2] 0.046 | encorafenib -0.05 | alisertib 0.019 | [4] 0.001 | gefitinib 0.023 | lapatinib -0.027 | pictilisib -0.045 | crizotinib -0.009 | [5] -0.045 | duvelisib 0.055 | gandotinib 0.034 | tozasertib -0.009 | doramapimod 0.005 | bafetinib -0.04 | [6] 0.055

STK39 (UniProt Q9UEW8)
inactive: alvocidib 0.011 | Tubastatin A -0.128 | [1] -0.015 | defactinib 0 | [2] -0.026 | encorafenib -0.021 | [3] 0.164 | alisertib -0.055 | [4] 0.02 | gefitinib 0.028 | lapatinib 0.011 | pictilisib -0.038 | crizotinib -0.063 | [5] -0.012 | duvelisib 0.087 | gandotinib -0.044 | tozasertib 0.021 | doramapimod 0.032 | bafetinib -0.03 | [6] 0.057

SLC30A9 (UniProt Q6PML9)
inactive: alvocidib 0 | Tubastatin A 0.022 | [1] 0.002 | defactinib 0.064 | [2] 0.023 | encorafenib 0.032 | [3] 0.05 | alisertib -0.008 | [4] -0.079 | gefitinib -0.01 | lapatinib -0.007 | pictilisib -0.054 | crizotinib -0.043 | [5] -0.423 | duvelisib 0.048 | gandotinib 0.008 | tozasertib -0.003 | doramapimod 0.036 | bafetinib -0.161
active: [6] 0.312

SRSF2 (UniProt Q01130)
Sequence of UniProt Q01130 (Q01130 whole entry, looked up): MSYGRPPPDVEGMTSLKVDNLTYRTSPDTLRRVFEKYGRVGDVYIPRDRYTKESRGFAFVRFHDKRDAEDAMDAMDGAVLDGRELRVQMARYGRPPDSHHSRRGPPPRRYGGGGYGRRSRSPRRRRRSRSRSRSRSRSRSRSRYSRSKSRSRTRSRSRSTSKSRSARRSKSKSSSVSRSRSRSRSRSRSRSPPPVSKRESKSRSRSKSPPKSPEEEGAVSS
active: [5] -0.299
inactive: alvocidib -0.135 | Tubastatin A 0.084 | [1] -0.017 | defactinib -0.018 | [2] -0.005 | encorafenib 0.033 | [3] -0.016 | alisertib -0.004 | [4] 0.016 | gefitinib 0.015 | lapatinib 0.015 | pictilisib -0.005 | crizotinib 0.006 | duvelisib 0.061 | gandotinib 0.079 | tozasertib 0.026 | doramapimod 0.05 | bafetinib -0.016 | [6] 0.109

TARBP1 (UniProt Q13395)
inactive: alvocidib 0.009 | Tubastatin A -0.118 | [1] -0.066 | defactinib -0.034 | [2] 0.047 | encorafenib 0.073 | [3] -0.236 | alisertib 0.018 | [4] -0.004 | gefitinib 0.011 | lapatinib -0.009 | pictilisib 0.007 | crizotinib -0.122 | [5] 0.017 | duvelisib -0.034 | gandotinib -0.124 | tozasertib 0.098 | doramapimod -0.022 | bafetinib -0.044 | [6] 0.079

SLC7A5 (UniProt Q01650)
inactive: alvocidib -0.142 | Tubastatin A 0.012 | [1] -0.047 | defactinib -0.044 | [2] 0.046 | encorafenib -0.001 | [3] -0.084 | alisertib -0.002 | [4] 0.021 | gefitinib 0.006 | lapatinib -0.004 | pictilisib 0.026 | crizotinib -0.069 | duvelisib 0.051 | tozasertib -0.012 | doramapimod 0.019 | bafetinib 0.046 | [6] 0.129
active: [5] -0.308 | gandotinib 0.201

SMG1 (UniProt Q96Q15)
inactive: alvocidib 0.022 | Tubastatin A -0.05 | [1] 0.01 | defactinib 0.033 | [2] -0.046 | encorafenib 0.016 | [3] 0 | alisertib -0.02 | [4] -0.013 | gefitinib 0.012 | lapatinib -0.025 | pictilisib -0.05 | crizotinib -0.019 | [5] 0.002 | duvelisib 0.003 | gandotinib -0.105 | tozasertib 0.024 | doramapimod 0.015 | bafetinib -0.057 | [6] 0.049

SRP54 (UniProt P61011)
inactive: alvocidib -0.023 | Tubastatin A 0.01 | [1] -0.011 | defactinib 0.035 | [2] 0.023 | encorafenib 0.067 | [3] 0.011 | alisertib 0.055 | [4] 0.043 | gefitinib -0.025 | lapatinib 0.021 | pictilisib -0.021 | crizotinib 0.019 | [5] -0.035 | duvelisib -0.024 | gandotinib 0.039 | tozasertib -0.004 | doramapimod 0.041 | bafetinib -0.029 | [6] 0.04

SLC27A2 (UniProt O14975)
Sequence of UniProt O14975 (O14975 whole entry, looked up): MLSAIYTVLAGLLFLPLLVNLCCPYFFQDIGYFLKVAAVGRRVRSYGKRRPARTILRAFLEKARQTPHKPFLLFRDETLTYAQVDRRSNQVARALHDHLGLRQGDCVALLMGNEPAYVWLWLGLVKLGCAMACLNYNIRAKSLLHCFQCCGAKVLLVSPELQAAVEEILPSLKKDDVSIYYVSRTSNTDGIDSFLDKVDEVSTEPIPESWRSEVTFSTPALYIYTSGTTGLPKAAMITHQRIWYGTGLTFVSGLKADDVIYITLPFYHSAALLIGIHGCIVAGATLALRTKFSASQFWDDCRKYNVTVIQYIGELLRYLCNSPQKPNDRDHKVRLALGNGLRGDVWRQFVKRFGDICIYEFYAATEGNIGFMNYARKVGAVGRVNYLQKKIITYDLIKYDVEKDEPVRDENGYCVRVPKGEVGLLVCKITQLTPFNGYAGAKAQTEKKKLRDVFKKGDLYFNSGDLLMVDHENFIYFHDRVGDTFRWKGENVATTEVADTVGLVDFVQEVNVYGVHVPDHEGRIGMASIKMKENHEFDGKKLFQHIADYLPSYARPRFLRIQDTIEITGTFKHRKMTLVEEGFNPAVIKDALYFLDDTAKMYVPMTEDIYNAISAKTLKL
inactive: alvocidib 0.005 | Tubastatin A -0.009 | [1] 0.216 | defactinib -0.044 | [2] 0.172 | encorafenib 0.063 | [3] 0.019 | alisertib 0.002 | [4] 0.017 | gefitinib -0.089 | lapatinib 0.063 | pictilisib -0.049 | crizotinib -0.092 | [5] -0.067 | duvelisib 0.031 | gandotinib 0.286 | tozasertib 0.117 | doramapimod 0.064 | bafetinib 0.015 | [6] -0.014

SMAP2 (UniProt Q8WU79)
inactive: alvocidib 0.017 | Tubastatin A -0.002 | [1] -0.058 | defactinib 0.024 | [2] -0.086 | encorafenib 0.047 | [3] -0.037 | alisertib -0.004 | [4] 0.01 | gefitinib -0.03 | lapatinib -0.017 | pictilisib -0.164 | crizotinib 0.102 | [5] 0.031 | duvelisib -0.008 | gandotinib -0.008 | tozasertib 0.054 | doramapimod -0.019 | bafetinib 0.051 | [6] -0.032

SH3GL3 isoform 3 (UniProt Q99963)
Sequence of UniProt Q99963 (Q99963 whole entry, looked up): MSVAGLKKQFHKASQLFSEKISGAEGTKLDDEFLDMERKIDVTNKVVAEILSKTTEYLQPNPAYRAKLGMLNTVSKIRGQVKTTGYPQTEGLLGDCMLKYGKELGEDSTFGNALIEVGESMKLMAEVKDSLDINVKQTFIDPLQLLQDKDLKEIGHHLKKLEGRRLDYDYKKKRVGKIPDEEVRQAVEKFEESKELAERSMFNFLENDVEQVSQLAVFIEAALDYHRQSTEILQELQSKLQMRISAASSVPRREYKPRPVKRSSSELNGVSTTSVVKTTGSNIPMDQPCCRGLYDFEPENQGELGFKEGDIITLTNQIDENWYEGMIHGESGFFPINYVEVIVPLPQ
active: [5] -0.548 | [6] 0.446
inactive: alvocidib -0.263 | Tubastatin A -0.14 | [1] 0.024 | defactinib -0.063 | [2] 0.15 | encorafenib 0.072 | [3] -0.041 | alisertib -0.076 | [4] 0.09 | gefitinib 0.041 | lapatinib -0.07 | pictilisib -0.087 | crizotinib -0.04 | duvelisib -0.005 | gandotinib 0.326 | tozasertib 0.028 | doramapimod 0.016 | bafetinib -0.147

SMC3 (UniProt Q9UQE7)
inactive: alvocidib -0.009 | Tubastatin A 0.006 | [1] 0.003 | defactinib 0.002 | [2] -0.036 | encorafenib -0.007 | [3] 0.002 | alisertib 0.005 | [4] -0.013 | gefitinib -0.005 | lapatinib 0.007 | pictilisib 0.006 | crizotinib 0.011 | [5] 0.037 | duvelisib -0.01 | gandotinib -0.013 | tozasertib 0.001 | doramapimod -0.007 | bafetinib -0.021 | [6] -0.012

SRM (UniProt P19623)
inactive: alvocidib 0.008 | Tubastatin A -0.014 | [1] -0.014 | defactinib -0.03 | [2] -0.03 | encorafenib -0.011 | [3] 0.083 | alisertib -0.03 | [4] 0.016 | gefitinib 0.011 | lapatinib -0.015 | pictilisib -0.013 | crizotinib -0.048 | [5] -0.032 | gandotinib -0.036 | tozasertib 0.01 | doramapimod -0.017 | bafetinib -0.009 | [6] -0.033
active: duvelisib 0.716

STOML2 (UniProt Q9UJZ1)
inactive: alvocidib -0.017 | Tubastatin A 0.095 | [1] -0.009 | defactinib 0.017 | [2] 0.022 | encorafenib -0.007 | [3] -0.055 | alisertib -0.004 | [4] 0.052 | gefitinib 0.08 | lapatinib 0.013 | pictilisib -0.021 | crizotinib 0.028 | [5] 0.089 | duvelisib 0.035 | gandotinib 0.015 | tozasertib 0.012 | doramapimod -0.032 | bafetinib 0.033 | [6] -0.023

SPG11 (UniProt Q96JI7)
Sequence of UniProt Q96JI7 (Q96JI7 whole entry, looked up): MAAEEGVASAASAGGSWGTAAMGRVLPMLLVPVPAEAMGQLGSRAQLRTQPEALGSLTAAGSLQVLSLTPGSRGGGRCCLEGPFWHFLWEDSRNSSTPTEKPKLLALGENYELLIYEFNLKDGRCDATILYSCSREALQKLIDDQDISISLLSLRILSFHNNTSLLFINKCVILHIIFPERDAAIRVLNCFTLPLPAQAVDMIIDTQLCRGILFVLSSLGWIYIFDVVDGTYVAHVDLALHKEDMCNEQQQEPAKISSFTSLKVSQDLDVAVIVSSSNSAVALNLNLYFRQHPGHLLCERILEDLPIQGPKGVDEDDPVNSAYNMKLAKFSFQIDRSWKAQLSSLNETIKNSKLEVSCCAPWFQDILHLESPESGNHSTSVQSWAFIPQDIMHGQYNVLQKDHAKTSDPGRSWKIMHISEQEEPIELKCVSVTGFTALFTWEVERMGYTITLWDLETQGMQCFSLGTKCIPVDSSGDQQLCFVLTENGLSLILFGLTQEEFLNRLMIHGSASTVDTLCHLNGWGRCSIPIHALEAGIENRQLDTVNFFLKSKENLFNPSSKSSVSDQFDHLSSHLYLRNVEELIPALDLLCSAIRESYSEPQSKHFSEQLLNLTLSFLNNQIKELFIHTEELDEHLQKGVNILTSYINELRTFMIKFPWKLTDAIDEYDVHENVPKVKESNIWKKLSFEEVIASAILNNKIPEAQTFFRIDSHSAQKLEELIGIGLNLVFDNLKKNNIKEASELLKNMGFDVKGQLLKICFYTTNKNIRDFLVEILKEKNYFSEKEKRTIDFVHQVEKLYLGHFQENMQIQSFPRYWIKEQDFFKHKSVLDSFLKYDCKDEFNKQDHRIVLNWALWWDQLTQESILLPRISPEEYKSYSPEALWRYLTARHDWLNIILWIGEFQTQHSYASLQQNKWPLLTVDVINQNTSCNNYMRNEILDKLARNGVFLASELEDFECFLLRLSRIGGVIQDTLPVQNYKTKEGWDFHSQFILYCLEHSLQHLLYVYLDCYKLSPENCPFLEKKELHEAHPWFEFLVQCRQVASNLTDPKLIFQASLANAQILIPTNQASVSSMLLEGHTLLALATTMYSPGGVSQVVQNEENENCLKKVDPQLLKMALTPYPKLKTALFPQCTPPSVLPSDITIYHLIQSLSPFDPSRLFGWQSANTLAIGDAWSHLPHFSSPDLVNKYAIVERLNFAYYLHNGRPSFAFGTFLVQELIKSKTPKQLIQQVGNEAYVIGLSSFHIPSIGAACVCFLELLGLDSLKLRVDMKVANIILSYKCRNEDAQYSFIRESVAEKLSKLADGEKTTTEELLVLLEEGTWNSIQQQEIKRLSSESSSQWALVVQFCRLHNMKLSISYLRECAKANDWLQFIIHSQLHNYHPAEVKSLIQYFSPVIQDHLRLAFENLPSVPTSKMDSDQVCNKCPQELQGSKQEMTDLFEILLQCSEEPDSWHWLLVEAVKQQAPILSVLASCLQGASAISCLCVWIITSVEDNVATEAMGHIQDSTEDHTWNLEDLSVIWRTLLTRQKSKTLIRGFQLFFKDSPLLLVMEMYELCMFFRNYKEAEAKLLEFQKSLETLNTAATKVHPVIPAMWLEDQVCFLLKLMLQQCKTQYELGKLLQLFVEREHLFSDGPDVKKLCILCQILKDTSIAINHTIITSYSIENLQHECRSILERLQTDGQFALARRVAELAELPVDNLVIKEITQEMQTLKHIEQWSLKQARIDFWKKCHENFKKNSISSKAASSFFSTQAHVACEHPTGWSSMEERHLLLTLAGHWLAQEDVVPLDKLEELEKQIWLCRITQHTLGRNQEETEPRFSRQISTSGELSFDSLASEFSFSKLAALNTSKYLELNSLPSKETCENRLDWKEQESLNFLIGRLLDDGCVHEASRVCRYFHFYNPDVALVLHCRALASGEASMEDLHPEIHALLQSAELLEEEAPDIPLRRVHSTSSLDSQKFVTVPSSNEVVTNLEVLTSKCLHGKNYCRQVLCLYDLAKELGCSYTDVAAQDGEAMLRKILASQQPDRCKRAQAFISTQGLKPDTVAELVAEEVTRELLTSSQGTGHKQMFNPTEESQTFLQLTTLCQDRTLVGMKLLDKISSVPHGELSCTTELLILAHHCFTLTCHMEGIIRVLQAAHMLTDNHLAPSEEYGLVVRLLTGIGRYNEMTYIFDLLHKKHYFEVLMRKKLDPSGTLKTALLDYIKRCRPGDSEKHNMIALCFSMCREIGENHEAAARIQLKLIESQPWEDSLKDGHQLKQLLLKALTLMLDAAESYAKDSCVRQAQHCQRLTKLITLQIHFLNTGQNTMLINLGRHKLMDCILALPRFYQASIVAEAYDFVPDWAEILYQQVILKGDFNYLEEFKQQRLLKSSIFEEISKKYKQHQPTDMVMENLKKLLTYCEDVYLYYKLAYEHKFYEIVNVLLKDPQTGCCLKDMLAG
inactive: alvocidib 0.161 | Tubastatin A -0.129 | [1] -0.058 | defactinib -0.015 | [2] -0.003 | encorafenib 0.049 | [3] 0.088 | alisertib -0.041 | [4] 0.07 | gefitinib -0.024 | lapatinib -0.163 | pictilisib -0.021 | crizotinib -0.102 | [5] -0.049 | duvelisib 0.048 | gandotinib 0 | tozasertib 0.047 | doramapimod 0.024 | bafetinib 0.138 | [6] -0.009
